Among the data in PubChem BioAssay are z-score values, retold here.

This assay in a line: JC-1 mitochondrial signal, unstimulated myeloma cells – cell-based, JC-1 fluorescence, RPMI8226, 24 h, 100 nL compound, profiling panel (AID 1169). Also: test concentration not given here. To be noted: JC-1 mitochondrial potential fluorescence, higher = more signal.
On to `O=C(CS)NCCCCCNC(=O)[C@@H]1C[C@@H]2C(=O)NCC(=O)N2[C@@H]1c1cccc(OCCO)c1`, for which the z-score was -0.738.

Molecule `O=C(CS)NCCCCCNC(=O)[C@H]1C[C@H]2C(=O)NCC(=O)N2[C@H]1c1cccc(OCCO)c1` registered a z-score of 0.127.

As to `CN(C)CCCCNC(=O)[C@@H]1C[C@@H]2C(=O)N[C@@H](CCCCN)C(=O)N2[C@@H]1c1ccc(O)cc1`, the z-score is -0.836.

For `COc1ccc(CCNC(=O)[C@@]2(C)c3ccccc3C(=O)N(c3ccc(C)cn3)[C@H]2c2ccc(CO)cc2)cc1`, the z-score is 0.143.

`O=C(NCCN1CCOCC1)[C@@H]1c2ccccc2C(=O)N(Cc2cc(C(F)(F)F)cc(C(F)(F)F)c2)[C@H]1c1ccc(CO)cc1` gave a z-score of -0.021.

In turn, `O=C(NCc1ccccc1)[C@@H]1c2ccccc2C(=O)N(C2Cc3ccccc3C2)[C@H]1c1ccc(CO)cc1` had a z-score of 0.0926.

`COCCOC(=O)N1C(=O)[C@@]2(c3cc(C#CC4(O)CCCCCC4)ccc31)[C@H](C(=O)Nc1nc3ccccc3s1)[C@H]1C(=O)O[C@H](c3ccccc3)[C@H](c3ccccc3)N1[C@@H]2c1ccccc1OCCO` returned a z-score of -0.866.

The molecule `CC1CC/C=C\[C@H]2OC34C=CCN(c5ccc6ccccc6c5)C(=O)[C@H]3N(CCO)C(=O)[C@@H]4C2C(=O)O1` (stereo not given in full) displayed a z-score of -0.0138.

`O=C1O[C@@H](c2ccccc2)[C@@H](c2ccccc2)N2[C@@H](c3ccc(OCCO)cc3)[C@]3(C(=O)Nc4ccc(C#CCCO)cc43)[C@@H](C(=O)NC[C@H](O)c3ccccc3)[C@H]12`: the z-score was -0.479.

The molecule `O=C1OCCC/C=C\[C@H]2OC34C=CCN(c5ccc6ccccc6c5)C(=O)[C@H]3N(CCCCCO)C(=O)[C@@H]4C12` (stereo not given in full) yielded a z-score of 0.873.

Turning to `CC(C)CNC(=O)[C@@]1(Cc2ccccc2I)c2ccccc2C(=O)N(Cc2ccccc2C(F)(F)F)[C@H]1c1ccc(CO)cc1`, the z-score is -0.844.

With `C#CCOc1ccc(C[C@@H](C(=O)OC)N(CC#C)[C@@H](/C=C/C2CC2)[C@H](O)Cc2ccccc2)cc1`, the z-score was -0.79.

As for `CCOC(=O)[C@H]1C/C=C/C[C@H](C(=O)OCC)C(=O)O[C@H]2[C@@H](OC)O[C@H](CO)[C@@H](OC(=O)c3ccc(Br)cc3)[C@@H]2OC1=O`, the z-score was -0.935.

`O=C1[C@@]23C=C(Br)[C@H](C[C@@H]2COC3)[C@]12CO2` registered a z-score of -1.3.

In turn, `O=C1NC(=O)C2C1C=CC(C(O)c1ccc(-c3ccccc3)s1)N2Nc1ccc(Cl)cc1Cl` (stereo not given) yielded a z-score of -0.983.

On to `C=C(C(=O)CC[C@H](OC(C)=O)c1ccccc1OCCO)C(C)C`, for which the z-score is -0.621.

The molecule `O=C1C2C=CC(C(O)COCc3ccccc3)N(Nc3ccc([N+](=O)[O-])cc3)C2C(=O)N1c1ccccc1` (stereo not given) displayed a z-score of -0.25.

As to `COCC(=C=CC[C@H](O)c1cccc(OCCO)c1)CCO`, the z-score is -0.574.

Molecule `NCCCCCCNC(=O)[C@H]1C[C@H]2C(=O)N[C@@H](Cc3ccccc3)C(=O)N2[C@H]1c1cccc(OCCO)c1` returned a z-score of -0.802.

Consider `CCCCCN1CC=CC23O[C@@H]4C=CCOC(=O)[C@@H]4[C@H]2C(=O)N(C(C)CO)[C@@H]3C1=O` (stereo not given in full), for which the z-score was -0.704.

Molecule `CC(c1ccccc1)C(O)C1C=CC2C(=O)N(C)C(=O)C2N1NC(=O)OC(C)(C)C` (stereo not given) yielded a z-score of -0.104.

`COCCCNC(=O)[C@@H]1c2ccccc2C(=O)N(Cc2ccccc2)[C@H]1c1ccc(CO)cc1` displayed a z-score of 0.163.

In the case of `COCCOC(=O)N1C(=O)[C@@]2(c3cc(C#CCCO)ccc31)[C@H](c1ccc(OCCO)cc1)N1[C@H](c3ccccc3)[C@H](c3ccccc3)OC(=O)[C@H]1[C@@H]2C(N)=O`, the z-score is -0.899.

Molecule `COc1ccc(C(=O)Nc2ccc(CN3C(=O)[C@]4(O[C@H](CC(=O)N5CCC[C@H]5CO)[C@@H]([Si](C)(C)c5ccc(OC)cc5)[C@@H]4C)c4ccccc43)cc2)cc1` gave a z-score of -1.09.

In the case of `C=CC[C@]1(C(N)=O)COC(c2ccc(OCCCO)cc2)=N1`, the z-score came to 0.702.

The molecule `COC(=O)[C@@]1(Cc2ccccc2)[C@H]2c3cc(C(=O)N(C)C)n(CCc4c[nH]c5ccc(O)cc45)c3C[C@H]2CN1C(=O)c1ccccc1` had a z-score of -0.532.

With `COc1ccc(C#Cc2ccc3c(c2)[C@]2(C(=O)N3)[C@H](c3ccc(O)cc3)N3[C@H](c4ccccc4)[C@H](c4ccccc4)OC(=O)[C@H]3[C@@H]2C(=O)N2CCc3cc(OC)c(OC)cc3C2)cc1`, the z-score is -0.727.

In turn, `O=C1OCCC=C[C@H]2OC34C=CCN(Cn5nnc6ccccc65)C(=O)[C@H]3N(CCO)C(=O)[C@@H]4C12` (stereo not given in full) registered a z-score of 0.42.

Turning to `CC(C)Cc1ccc(CN2CC[C@@H](N)C2)cc1`, the z-score was -0.502.

Molecule `C[N+](C)(C)CCCCCCNC(=O)[C@H]1C[C@H]2C(=O)N[C@@H](Cc3ccccc3)C(=O)N2[C@H]1c1cccc(OCCO)c1` returned a z-score of -0.186.

For the molecule `CO[C@H]1O[C@H](CO)[C@@H](OC(=O)Nc2ccc(Oc3ccccc3)cc2)[C@H](OC(=O)Nc2ccc3c(c2)OCO3)[C@@H]1OC(=O)Nc1ccc2c(c1)OCO2`, the z-score was -0.48.

With `C=C(CCCC)/C(=C/C[C@@H](OC(C)=O)c1ccccc1OCCO)c1cc(C(=O)OC)ccc1OC`, the z-score was -0.118.

`C=CCC(OC(C)=O)[C@@H]1[C@@H](N(Cc2cc3ccccc3o2)C(=O)Cc2ccc(OC)cc2)c2cc(OCCCO)ccc2N1C(=O)c1ccc2ccccc2c1` (stereo not given in full) yielded a z-score of -0.0277.

Molecule `O=C1C2C=CC(C(O)c3c(F)cccc3Cl)N(Nc3ccccc3F)C2C(=O)N1c1ccccc1` (stereo not given) registered a z-score of -0.277.

The molecule `CN(C)C(=O)[C@]1(Cc2ccccc2)N=C(c2ccc(OCCCO)cc2)O[C@@H]1c1ccccc1N=[N+]=[N-]` gave a z-score of -1.18.
